Data as given in PubChem BioAssay (NCI).
This is part of a sample that, as a whole, favours compounds with a hit. Of some 83,000 tested, about 20% had one in any assay.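 Step 1: grow cells in 96-well plates. Step 2: add test compound at a single concentration. Step 3: incubate 48 h. Step 4: record percent growth.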 Calls of active or inactive are those of the source. Rule for the calls: active = growth percent below 10; inactive = the rest.

Tests used:
Assay in all cases: NCI-60 one-dose screen, 48 h (100 = growth as untreated, 0 = no growth, -100 = all killed)
Conditions in all cases: 10 µM unless noted
SR leukemia = test system: SR leukemia
RPMI-8226 leukemia = test system: RPMI-8226 leukemia
OVCAR-8 ovarian = test system: OVCAR-8 ovarian
OVCAR-5 ovarian = test system: OVCAR-5 ovarian
OVCAR-4 ovarian = test system: OVCAR-4 ovarian
SK-OV-3 ovarian = test system: SK-OV-3 ovarian
IGROV1 ovarian = test system: IGROV1 ovarian
OVCAR-3 ovarian = test system: OVCAR-3 ovarian
HS 578T breast = test system: HS 578T breast
NCI/ADR-RES ovarian = test system: NCI/ADR-RES ovarian

Measured: growth

COc1ccc(-c2noc(C(=O)O)c2-c2cc(OC)c(OC)c(OC)c2)cc1
inactive: SR leukemia 10.4% | OVCAR-8 ovarian 30.4% | OVCAR-5 ovarian 87% | OVCAR-4 ovarian 76.7% | SK-OV-3 ovarian 23.5% | IGROV1 ovarian 47% | HS 578T breast 13.3% | NCI/ADR-RES ovarian 27.7%
active: RPMI-8226 leukemia 0.35% | OVCAR-3 ovarian 9.65%

CCCCCOC(=O)c1c(C)[nH]c(/C=C2\N=C(c3ccc[nH]3)C=C2OC)c1C
active: SR leukemia -30% | RPMI-8226 leukemia -43.6% | OVCAR-8 ovarian 7.42% | OVCAR-5 ovarian -47.1% | OVCAR-4 ovarian -7.23% | SK-OV-3 ovarian 8.75% | IGROV1 ovarian -14.1% | OVCAR-3 ovarian -52.4% | HS 578T breast -23.5% | NCI/ADR-RES ovarian 5.69%

Oc1c(Br)cc(Br)c2ccc(Cn3cc(-c4ccc(C(F)(F)F)cc4)nn3)nc12
inactive: OVCAR-8 ovarian 59.5% | OVCAR-5 ovarian 89% | OVCAR-4 ovarian 54% | SK-OV-3 ovarian 110% | IGROV1 ovarian 79.6% | HS 578T breast 101% | NCI/ADR-RES ovarian 105%
active: SR leukemia -22.9% | RPMI-8226 leukemia -1.77% | OVCAR-3 ovarian -7.84%

Cc1ccc(/C=C2\COc3ccc(O)cc3C2=O)cc1
inactive: SR leukemia 12.7% | OVCAR-8 ovarian 91.7% | OVCAR-5 ovarian 102% | OVCAR-4 ovarian 93.3% | SK-OV-3 ovarian 126% | IGROV1 ovarian 95.1% | OVCAR-3 ovarian 101% | HS 578T breast 97.5% | NCI/ADR-RES ovarian 101%
active: RPMI-8226 leukemia -1.31%

COc1ccccc1CNc1c2ccccc2nc2ccccc12
inactive: OVCAR-8 ovarian 31.9% | OVCAR-5 ovarian 49.8% | OVCAR-4 ovarian 42.2% | SK-OV-3 ovarian 61.4% | IGROV1 ovarian 26.3% | OVCAR-3 ovarian 54.3% | HS 578T breast 62% | NCI/ADR-RES ovarian 34.8%
active: SR leukemia 9.9% | RPMI-8226 leukemia 8.12%

C=CCc1c(O)c(C(=O)/C=C/c2ccccc2)c(OC)c2ccoc12
inactive: SR leukemia 20.6% | OVCAR-8 ovarian 29.6% | OVCAR-5 ovarian 90.5% | OVCAR-4 ovarian 49.1% | SK-OV-3 ovarian 74.4% | IGROV1 ovarian 54.7% | OVCAR-3 ovarian 13.7% | HS 578T breast 66.1% | NCI/ADR-RES ovarian 21%
active: RPMI-8226 leukemia 6.17%

COc1ccc(OC)c(-c2nc(SCC(=O)c3ccc(C#N)cc3)[nH]c(=O)c2C#N)c1
inactive: SR leukemia 97.3% | RPMI-8226 leukemia 114% | OVCAR-8 ovarian 99.3% | OVCAR-5 ovarian 89.5% | OVCAR-4 ovarian 106% | SK-OV-3 ovarian 78% | IGROV1 ovarian 96.4% | OVCAR-3 ovarian 89.4% | HS 578T breast 102% | NCI/ADR-RES ovarian 97.4%

COC12C=C/C(=C(/C(=O)OCc3ccncc3)C(=O)CCCCCCCCC3(OC)C=C/C(=C(/C(=O)OCc4ccncc4)C(=O)CCCCCCCC1)O3)O2
active: SR leukemia -16.2% | RPMI-8226 leukemia -24.7% | OVCAR-5 ovarian -20.7% | OVCAR-4 ovarian -2.29% | IGROV1 ovarian -32.2% | OVCAR-3 ovarian -74.3% | NCI/ADR-RES ovarian 5.85%
inactive: OVCAR-8 ovarian 14.7% | SK-OV-3 ovarian 40.1% | HS 578T breast 34.6%

O=S(=O)(NCCNc1nccc(-c2c(-c3ccc(F)c(O)c3)nc3sccn23)n1)c1ccc(O)cc1
inactive: SR leukemia 38.4% | RPMI-8226 leukemia 17.9% | OVCAR-8 ovarian 32.8% | OVCAR-5 ovarian 104% | OVCAR-4 ovarian 34.1% | SK-OV-3 ovarian 53.7% | IGROV1 ovarian 36.1% | OVCAR-3 ovarian 57.4% | HS 578T breast 64.1% | NCI/ADR-RES ovarian 39.6%

COc1ccc2cc1Oc1ccc(cc1)C[C@H]1c3c(cc4c(c3Oc3cc5c(cc3OC)CCN(C)[C@@H]5C2)OCO4)CCN1C
active: SR leukemia -17.3% | HS 578T breast -6.41%
inactive: RPMI-8226 leukemia 48% | OVCAR-8 ovarian 43.9% | OVCAR-5 ovarian 90.2% | OVCAR-4 ovarian 64.8% | SK-OV-3 ovarian 110% | IGROV1 ovarian 44.3% | OVCAR-3 ovarian 49.5% | NCI/ADR-RES ovarian 76.2%

COC(=O)[C@]1(C)CCC[C@]2(C)[C@H]3C[C@H]4C(C(C)C)=C[C@]3(CC[C@H]21)[C@@H]1C(=O)CC[C@H](OCCC#N)[C@@H]14
inactive: SR leukemia 58.9% | RPMI-8226 leukemia 68% | OVCAR-8 ovarian 99.2% | OVCAR-5 ovarian 129% | OVCAR-4 ovarian 77.3% | SK-OV-3 ovarian 109% | IGROV1 ovarian 67.3% | OVCAR-3 ovarian 81.5% | HS 578T breast 79.9% | NCI/ADR-RES ovarian 77.8%

COc1ccc(/C=N/NC(=O)c2ccc(-n3cc(-c4ccccc4)nn3)cc2)cc1OC
inactive: SR leukemia 111% | RPMI-8226 leukemia 61.8% | OVCAR-8 ovarian 99% | OVCAR-5 ovarian 97.9% | OVCAR-4 ovarian 106% | SK-OV-3 ovarian 99.3% | IGROV1 ovarian 95.6% | OVCAR-3 ovarian 129% | HS 578T breast 103% | NCI/ADR-RES ovarian 101%

CNc1nnc2n(-c3ccccc3)c(=O)c3cnn(-c4ccccc4)c3n12
inactive: SR leukemia 65.2% | RPMI-8226 leukemia 85.3% | OVCAR-8 ovarian 95.7% | OVCAR-5 ovarian 99.3% | OVCAR-4 ovarian 107% | SK-OV-3 ovarian 68.4% | IGROV1 ovarian 94.8% | OVCAR-3 ovarian 104% | HS 578T breast 97.4% | NCI/ADR-RES ovarian 96.6%

O=C1C(Cl)=C(Nc2ccc(S(=O)(=O)N3CCOCC3)cc2)C(=O)c2ccccc21
active: SR leukemia -3.16%
inactive: RPMI-8226 leukemia 21.2% | OVCAR-8 ovarian 70% | OVCAR-5 ovarian 38.1% | OVCAR-4 ovarian 86% | SK-OV-3 ovarian 81.3% | IGROV1 ovarian 62.5% | OVCAR-3 ovarian 72.8% | HS 578T breast 79.2% | NCI/ADR-RES ovarian 90%

COc1cc(C2CC(c3ccc(Nc4nc(Nc5ccc(Cl)cc5)nc(Nc5ccc(Cl)cc5)n4)cc3)=NN2C(C)=O)cc(OC)c1OC (stereo not given)
inactive: SR leukemia 72.7% | RPMI-8226 leukemia 32% | OVCAR-8 ovarian 107% | OVCAR-5 ovarian 92.8% | OVCAR-4 ovarian 97.3% | SK-OV-3 ovarian 126% | IGROV1 ovarian 85.7% | OVCAR-3 ovarian 105% | HS 578T breast 122% | NCI/ADR-RES ovarian 92.7%

CN(C)CC1CCC(CN(C)C)C1=O (stereo not given)
inactive: SR leukemia 59.7% | RPMI-8226 leukemia 62.2% | OVCAR-8 ovarian 105% | OVCAR-5 ovarian 122% | OVCAR-4 ovarian 115% | SK-OV-3 ovarian 105% | IGROV1 ovarian 115% | OVCAR-3 ovarian 132% | HS 578T breast 105% | NCI/ADR-RES ovarian 117%

CCOC(=O)c1cc2c(n1Cc1cc(OC)c(OC)c(OC)c1)-c1nc(N)sc1CCC2
inactive: RPMI-8226 leukemia 75.9% | OVCAR-8 ovarian 55.4% | OVCAR-5 ovarian 98.3% | OVCAR-4 ovarian 65% | SK-OV-3 ovarian 29.3% | IGROV1 ovarian 50.8% | OVCAR-3 ovarian 21.1% | HS 578T breast 55.7% | NCI/ADR-RES ovarian 20.8%
active: SR leukemia 5.15%

COc1cc(/C=C/C(=O)c2ccc(F)cc2)ccc1OCCCCOc1ccc(/C=C/C(=O)c2c(C)nc3ccccc3c2C)cc1OC
inactive: SR leukemia 79.2% | RPMI-8226 leukemia 79.3% | OVCAR-8 ovarian 78.3% | OVCAR-5 ovarian 108% | OVCAR-4 ovarian 76.5% | SK-OV-3 ovarian 107% | IGROV1 ovarian 101% | OVCAR-3 ovarian 92% | HS 578T breast 117% | NCI/ADR-RES ovarian 91.4%

O=C(CSC(=S)n1cnnc1)NC(=O)c1ccccc1
inactive: SR leukemia 85.3% | RPMI-8226 leukemia 100% | OVCAR-8 ovarian 115% | OVCAR-5 ovarian 100% | OVCAR-4 ovarian 100% | SK-OV-3 ovarian 105% | IGROV1 ovarian 108% | OVCAR-3 ovarian 96.7% | HS 578T breast 103% | NCI/ADR-RES ovarian 99.7%

CC/C=C\C[C@H](O)C/C=C1/C(=O)C=C[C@@H]1C/C=C\CCCC(=O)N(C)C
active: SR leukemia 6.2% | RPMI-8226 leukemia 4.43% | OVCAR-8 ovarian 2.8% | OVCAR-3 ovarian 8.73%
inactive: OVCAR-5 ovarian 19.2% | OVCAR-4 ovarian 43.9% | SK-OV-3 ovarian 21.8% | IGROV1 ovarian 11.5% | HS 578T breast 16.4% | NCI/ADR-RES ovarian 16.7%

CCNCCNc1cc(-c2ccc(C(F)(F)F)cc2)c(C#N)c2nc3ccccc3n12
active: SR leukemia -47.6% | RPMI-8226 leukemia -38.8% | OVCAR-8 ovarian -47.2% | OVCAR-5 ovarian -61.9% | OVCAR-4 ovarian -61.8% | SK-OV-3 ovarian -94.1% | IGROV1 ovarian -78.5% | OVCAR-3 ovarian -88.3% | HS 578T breast -46.3% | NCI/ADR-RES ovarian -49.7%

CCSc1nc2scc(C)c2c(=O)[nH]1
inactive: SR leukemia 101% | RPMI-8226 leukemia 101% | OVCAR-8 ovarian 99.3% | OVCAR-5 ovarian 99.8% | OVCAR-4 ovarian 96.7% | SK-OV-3 ovarian 98.5% | IGROV1 ovarian 102% | OVCAR-3 ovarian 107% | HS 578T breast 95.5% | NCI/ADR-RES ovarian 102%

CCn1c(SCC(=O)N/N=C(\C)c2ccc(Cl)cc2)nc2c1c(=O)n(C)c(=O)n2C
inactive: SR leukemia 93.4% | RPMI-8226 leukemia 103% | OVCAR-8 ovarian 99.9% | OVCAR-5 ovarian 99% | OVCAR-4 ovarian 99.8% | SK-OV-3 ovarian 109% | IGROV1 ovarian 96.5% | OVCAR-3 ovarian 115% | HS 578T breast 94.4% | NCI/ADR-RES ovarian 102%

CCC(C)(C)C(=O)O[C@H]1C[C@@H](C)C=C2C=C[C@H](C)[C@H](CC[C@@H]3CC(SCCN)CC(=O)O3)[C@H]21 (stereo not given in full)
inactive: SR leukemia 23.3% | OVCAR-8 ovarian 88.1% | OVCAR-5 ovarian 99.1% | OVCAR-4 ovarian 101% | SK-OV-3 ovarian 102% | IGROV1 ovarian 98.6% | OVCAR-3 ovarian 90.9% | HS 578T breast 98.9% | NCI/ADR-RES ovarian 96.7%
active: RPMI-8226 leukemia 6.62%

Cc1ccc2c(c1)=C/C(=C\c1cc(-c3ccccc3)oc1O)C(=O)N=2
inactive: SR leukemia 101% | RPMI-8226 leukemia 94.2% | OVCAR-8 ovarian 104% | OVCAR-5 ovarian 97.9% | OVCAR-4 ovarian 105% | SK-OV-3 ovarian 111% | IGROV1 ovarian 111% | OVCAR-3 ovarian 96.5% | HS 578T breast 106% | NCI/ADR-RES ovarian 98.4%

CC(C)(Sc1cc(C(C)(C)C)c(O)c(C(C)(C)C)c1)Sc1cc(C(C)(C)C)c(OC(=O)CCCC(=O)O)c(C(C)(C)C)c1
inactive: SR leukemia 28.1% | RPMI-8226 leukemia 37.2% | OVCAR-8 ovarian 56.7% | OVCAR-5 ovarian 100% | OVCAR-4 ovarian 67.9% | SK-OV-3 ovarian 91.6% | IGROV1 ovarian 57.4% | OVCAR-3 ovarian 44.2% | HS 578T breast 80.1% | NCI/ADR-RES ovarian 78.7%

CC(C)=CCC[C@](C)(O)[C@H]1CC[C@]2(C)[C@@H]1CC[C@@H]1[C@@]3(C)C/C(=C/c4ccco4)C(=O)C(C)(C)[C@@H]3CC[C@]12C
inactive: SR leukemia 113% | RPMI-8226 leukemia 101% | OVCAR-8 ovarian 104% | OVCAR-5 ovarian 102% | OVCAR-4 ovarian 106% | SK-OV-3 ovarian 109% | IGROV1 ovarian 107% | OVCAR-3 ovarian 103% | HS 578T breast 94.5% | NCI/ADR-RES ovarian 104%
